# Most compounds without a hit are left out; they make up all but 1.9% or so of the library.
# BaF3 parental = counter-screen for JAK2V617F inhibitors: parental Ba/F3 viability inhibitors | 220,000 compounds, 1.1% hits | CellTiter-Glo ATP luminescence | inhibition, % at 5.6 µM | AID 1486;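 active = inhibition above a per-campaign cutoff, the mean inhibition of all tested compounds plus 3 SD, cut at about 27% in these data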;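 also: 0% = DMSO wells and 100% = JAK Inhibitor I control wells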
# KLF5 inhibitor = inhibitors of KLF5 expression; DLD-1 KLF5 promoter-luciferase reporter, luminescence; inhibition, % at 5 µM; 290,000 compounds, 0.23% hits; AID 1700;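 active = inhibition above a per-plate limit of that plate's mean compound inhibition plus 3 SD, cut at about 60% in these data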;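 also: 0% = DMSO wells and 100% = LY294002 at 200 µM; higher means less KLF5 promoter-driven luciferase light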
# Ba/F3 V617F tox = lowers viability of Ba/F3 cells expressing EpoR and JAK2V617F | ATP luminescence | inhibition, % at 5.6 µM | 220,000 compounds, 1.1% hits;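 active = inhibition above the campaign mean plus 3 SD over all tested compounds, cut at about 24% in these data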;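 also: cytokine-independent growth of Ba/F3 cells driven by EpoR plus mutant JAK2; 0% = DMSO-treated cells and 100% = JAK inhibitor I control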
# APP 5UTR inh = APP translation inhibition. SH-SY5Y APP 5'UTR-luciferase reporter, luminescence. inhibition, % at 2 µM. 190,000 compounds, 0.82% hits;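 active = inhibition above a set limit, derived from the sample mean plus 3 SD, cut at about 45% in these data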
# IEC-6 cytotox = kills IEC-6 intestinal cells in KLF5 counter-screen | IEC-6 cytotoxicity, luminescence viability | inhibition, % at 5 µM | 290,000 compounds, 0.78% hits | AID 1825;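 also: 0% = plate median of test compound wells and 100% = cytotoxic reference compound wells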
# IEC-6 cytotox cf = IEC-6 cytotoxicity, confirmation assay; IEC-6 rat intestinal epithelial viability, luminescence; 1,900 compounds, 63% hits; inhibition, % at 5 µM; AID 1907; shares compounds with IEC-6 cytotox;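 also: 0% = vehicle and 100% = reference cytotoxic drug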
# * hit, by the source's call; x = not tested or not shown. Rule as the data show it, unless noted: active = inhibition above about 22%; inactive = the rest.
SMILES,BaF3 parental,KLF5 inhibitor,Ba/F3 V617F tox,APP 5UTR inh,IEC-6 cytotox,IEC-6 cytotox cf
O=C(Nc1ccc([N+](=O)[O-])cc1)Nc1ccon1,x,58,x,x,82*,57*
O=C(N/N=C/c1cc(Br)ccc1O)Nc1ccccc1,7,-39,-1,0,9,x
CCOC(=O)c1[nH]c(C)c(/C(O)=C2\C(=O)C(=O)N(CCN(C)C)C2c2ccc(C)o2)c1C (centres undefined),6,20,6,6,25*,11
CCOC(=O)C(C)n1cnc2c(nnn2-c2ccc(OC)cc2)c1=O (centres undefined),-3,6,-3,-13,8,x
O=C(CCCl)Nc1nc2c(s1)CCc1ccccc1-2,x,-14,x,x,30*,18
CC1=NN(Cc2ccccc2)C(=O)/C1=C\c1ccc(N(C)C)cc1,-1,-15,-5,8,2,x
O=C(c1ccccc1)c1cc([N+](=O)[O-])ccc1N1CCCC1,-1,-6,-3,-12,8,x
COc1ccc(-c2cc(C(=O)N3CCN(c4ccccc4)CC3)c3ccccc3n2)cc1,10,-5,2,75*,28*,6
COc1cc(/C=C/c2nc3ccccc3c(=O)[nH]2)ccc1OC(F)F,x,-127,x,x,-1,x
COc1ccc2[nH]c3c4c(ccc3c2c1)C(=O)C=CC4=O,8,-22,46*,x,57*,10
C=CCOc1c(Cl)cc(CNc2ccc(C)c(Cl)c2)cc1OC,77*,50,77*,91*,50*,51*
C=CCn1c(C)cc(C(=O)Cn2ncc(Cl)c(Cl)c2=O)c1C,-2,10,6,87*,48*,21
CCOc1ccc(-c2[nH]ncc2-c2ccc(OC)c(OC)c2)c(O)c1,59*,47,53*,70*,41*,50*
COc1ccc(CCNC(=O)c2cc3c(=O)n4cccc(C)c4nc3n(Cc3ccco3)c2=N)cc1OC,x,-3,x,x,36*,1
COc1cc(/C=N/Nc2nc(C)nc3c2cnn3-c2ccccc2)ccc1O,51*,11,46*,50*,32*,9
O=C(c1cccnc1)N1CCN(C/C=C/c2ccccc2)CC1,6,-18,0,-9,3,x
COc1cc(-c2noc(C)c2C#CCO)cc(OC)c1OC,x,-12,x,x,5,x
O=C(O)CCNc1ccc(NCCC(=O)O)c2c1C(=O)c1ccccc1C2=O,x,-1,x,x,24*,10
CCOC(=O)c1ccccc1NC(=O)Cn1c(-c2nonc2N)nc2ccccc21,75*,45,79*,94*,77*,52*
CC(=O)/C(C#N)=C1\NC(=O)C(Cc2cc(Cl)ccc2Cl)S1 (centres undefined),5,24,-2,x,74*,47*
O=C(c1ccc2ccccc2c1)N1CCN(c2ccccn2)CC1,x,-14,x,x,-4,x
O=C(N/N=C/c1ccccn1)c1ccc(Cl)c(Cl)c1,x,-4,x,x,22*,11
C=CCn1c(O)c(N=NC(=S)Nc2ccccc2F)c2cc(S(=O)(=O)N3CCOCC3)ccc21,18,44,11,24,30*,17
Cc1cc(C(=O)N2CCN(C/C=C/c3ccccc3)CC2)cs1,3,2,0,-16,45*,-16
COc1ccc(C2CC(=O)C3=C(C2)Nc2ncnn2C3c2ccccc2)cc1 (centres undefined),7,-17,0,-19,-11,x
SMILES,BaF3 parental,KLF5 inhibitor,Ba/F3 V617F tox,APP 5UTR inh,IEC-6 cytotox,IEC-6 cytotox cf
Cc1ccc2[nH]c(=O)c(C3C(C#N)=C(N)Oc4c3ccc3cccnc43)cc2c1 (centres undefined),2,4,-3,34,3,x
Cc1cccn2c(=O)c(/C=C(\C#N)S(=O)(=O)c3ccccc3)c(N3CCN(c4ccccc4)CC3)nc12,x,-11,x,x,-2,x
COc1cccc(C2=CC(c3ccccc3)n3nnnc3N2)c1 (centres undefined),0,21,3,2,28*,32*
CCn1nc(C)c(CN2CCCCC2C(=O)Nc2ccc(Oc3cccnc3)cc2)c1C (centres undefined),x,-23,x,x,-6,x
CCCN(CC(=O)Nc1ccc(F)c(F)c1F)CC(=O)Nc1c(Cl)cccc1Cl,5,-3,0,-3,59*,38*
CCC(=O)Nc1cccc(-c2ccc(N3CCC(C)CC3)nn2)c1,x,50,x,x,10,x
O=C(NCc1cccnc1)c1ccc(NC(=O)c2ccc(Br)cc2)cc1,x,-29,x,x,89*,43*
COc1ccc(CCN2C(=O)c3ccccc3NC2c2cc(Cl)c(O)c(OC)c2)cc1 (centres undefined),x,39,x,x,54*,-5
CCN(c1ccccc1)S(=O)(=O)c1nnc(NC(=O)c2ccco2)s1,x,-6,x,x,-6,x
CCOC(=O)c1[nH]c(C)c(C(=O)c2ccc(C)cc2)c1C,77*,16,78*,95*,82*,62*
CC#CC(=O)N1CCC(CCc2ccccc2)(C(=O)OCC)CC1,0,6,-1,-12,27*,12
COc1ccc(CN2CCS(=O)(=O)CC2)cc1OC,5,-18,6,-45,6,x
O=C(Cc1ccccc1[N+](=O)[O-])NCc1ccc(Cl)cc1Cl,8,-39,6,-98,2,x
COc1ccc(NC(=O)CCSc2ccc(F)cc2)cc1,6,-84,1,-33,-8,x
Cc1ccc(C(=O)c2cc([N+](=O)[O-])ccc2N2CCN(C)CC2)cc1,26,15,6,63*,44*,38*
CC(=O)/C(C#N)=C1\NC(=O)C(Cc2ccccc2Cl)S1 (centres undefined),5,21,4,4,78*,60*
O=C(Nc1nnc(-c2ccc(F)cc2)o1)c1ccc(S(=O)(=O)N2CCOCC2)cc1,x,59,x,x,40*,13
Cc1nc2ccc(NC(=O)c3ccccc3)cc2s1,2,-94,-1,-82,-1,x
COc1ccc(/C=C2\COc3ccccc3C2=O)c(OC)c1,x,-58,x,x,26*,-3
CC(C)=CC(=O)OCC(=O)Nc1ccc(Cl)cc1,-3,0,-4,-2,-9,x
COc1ccc(C(NCC(=O)Nc2c(C)cccc2C)c2ccccc2)cc1 (centres undefined),x,-23,x,x,-4,x
COCCNC(=O)Cc1c(C)c2c(cc(C)c3c(C)coc32)oc1=O,x,-52,x,x,0,x
CN1/C(=C\C(=O)C[n+]2ccc(C(=O)c3ccccc3)cc2)C(C)(C)c2ccccc21,-1,-28,-2,-11,1,x
Cc1ccc2oc(C(=O)NCc3ccc4c(c3)OCO4)c(C)c2c1,3,-2,1,-17,48*,-4
Cc1ccc(NC(=O)CSc2nnc(CNC(=O)c3cccs3)o2)c(C)c1,-1,1,0,-19,0,x
CCCCc1c(O)nc(SCC(=O)NCC2CCCO2)[nH]c1=O (centres undefined),11,12,0,0,-2,x
O=C(N/N=C/c1cn(-c2ccccc2)nc1-c1ccc(F)cc1)c1ccc2c(c1)OCO2,2,-21,-4,-7,-2,x
COC(=O)[C@@H]1CCCN1Cc1c(C(=O)N2CCOCC2)nc2c(C)cccn12,2,6,-1,-13,-2,x
Cc1[nH]c2ccc(OC(F)(F)F)cc2c1CCN1C(=O)c2ccc(C(=O)O)cc2C1=O,x,-44,x,x,5,x

# From PubChem
